In PubChem BioAssay (EPA / NIEHS):
Where “and” joins values, the source holds several entries; their conditions need not be identical. Equal entries are not always repeated. Inconclusive results are not listed. The source holds several records for some structures; these can differ, active in one and inactive in another. Calls of active or inactive are those of the source. The calls were made as follows, unless noted: active = hit-call score of the fitted dose curve at least 0.9, where 1 is the maximum; inconclusive = response in the unintended direction; inactive = score below 0.9. Where a SMILES comes first, the peptide text is derived from it. Bridges are numbered along the chain shown (N, C = ends). [ ]: non-standard residue; d: D form. Orn = NCCC[C@H](N)C(=O)O; Mpa = O=C(O)CCS

Columns and labels:
[1] = molecular target: Cellular tumor antigen p53 (Homo sapiens) (UniProt P04637); experiment: TOX21_p53_BLA_p2_ratio: Tox21 HCT-116 p53 Agonism Beta-lactamase Assay, Ratio, Phase 2 (AID 2283592)
Method in brief: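 Cleaved-to-uncleaved substrate ratio (460 vs 530 nm) measured in HCT116 cells with an inducible beta-lactamase reporter linked to p53 activity. Compounds incubated 16 h at 37C before 2 h room-temperature CCF4-AM loading.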

[2] = TOX21_p53_BLA_p3_viability: Viability Assessment in the Tox21 HCT-116 p53 Agonism Beta-lactamase Assay, Phase 3 (AID 2283593);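 also: cells exposed to compound for 16 h before reading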
Method in brief: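 HCT116 cells, 4000/well, dosed 5 h after plating by pin transfer (217-fold dilution from DMSO stock) and incubated 16 h at 37C, 5% CO2. Viability read as ATP luminescence with CellTiter-Glo after 30 min at room temperature.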

[3] = TOX21_p53_BLA_p4_viability: Viability Assessment in the Tox21 HCT-116 p53 Agonism Beta-lactamase Assay, Phase 4 (AID 2283597);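 also: hits lower the luminescence signal meaning cytotoxicity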
Method in brief: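 Viability is taken as cellular ATP: after 16 h compound exposure of HCT116 cells and a 2 h room-temperature CCF4-AM substrate step, CellTiter-Glo reagent is added and luminescence is measured 30 min later.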

[4] = molecular target: Cellular tumor antigen p53 (Homo sapiens) (UniProt P04637); experiment: TOX21_p53_BLA_p5_ratio: Tox21 HCT-116 p53 Agonism Beta-lactamase Assay, Ratio, Phase 5 (AID 2283599)
Method in brief: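 HCT-116 p53-bla cells (4000/well) plated 5 h, dosed with compound (217-fold DMSO dilution) for 16 h at 37 C; CCF4-AM substrate 2 h at room temperature. Activity is the 460/530 nm emission ratio (405 nm excitation), fitted in gain-of-signal direction versus DMSO.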

[5] = TOX21_p53_BLA_p5_viability: Viability Assessment in the Tox21 HCT-116 p53 Agonism Beta-lactamase Assay, Phase 5 (AID 2283600)
Method in brief: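 Viability is taken from cellular ATP content, measured by luciferase luminescence in the same wells after the beta-lactamase ratio read. Cells are seeded at 4000 per well and exposed to DMSO-dissolved compounds, diluted 217-fold, for 16 h.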

[6] = molecular target: Cellular tumor antigen p53 (Homo sapiens) (UniProt P04637); experiment: TOX21_p53_BLA_p4_ratio: Tox21 HCT-116 p53 Agonism Beta-lactamase Assay, Ratio, Phase 4 (AID 2283601)
Method in brief: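 HCT-116 p53 beta-lactamase reporter cells (4000/well) preincubated 5 h, then compound (217-fold dilution of DMSO stock) for 16 h at 37C. CCF4-AM substrate added 2 h at room temperature; 460/530 nm emission ratio fitted upward versus DMSO.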

[7] = molecular target: Cellular tumor antigen p53 (Homo sapiens) (UniProt P04637); experiment: TOX21_p53_BLA_p3_ratio: Tox21 HCT-116 p53 Agonism Beta-lactamase Assay, Ratio, Phase 3 (AID 2283596)
Method in brief: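 Cells were seeded at 4000/well, rested 5 h at 37C, then dosed with DMSO compound solutions (217-fold dilution) for 16 h. CCF4-AM substrate was loaded for 2 h at room temperature, and the 460/530 nm emission ratio was fitted for gain of signal versus DMSO.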

PGR (gene 5241) [8] = molecular target: PGR (gene 5241) (UniProt P06401); experiment: TOX21_PR_BLA_Followup_Agonist_ratio: Tox21 HEK293 Progesterone Receptor (PR) Agonism Beta-lactamase Follow-Up Assay, Ratio (AID 2283933)
Method in brief: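 Read-out: ratio of cleaved (ch2) to uncleaved (ch1) beta-lactamase substrate fluorescence, gain-of-signal relative to DMSO baseline. Cells: PR-UAS-bla HEK293T, 2% charcoal-stripped FBS; compound exposure 16 hr, 37C; substrate 2 hr, RT.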

PGR (gene 5241) [9] = molecular target: PGR (gene 5241) (UniProt P06401); experiment: TOX21_PR_BLA_Followup_Antagonist_ratio: Tox21 HEK293 Progesterone Receptor (PR) Antagonism Beta-lactamase Follow-Up Assay, Ratio (AID 2283934)
Method in brief: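 Read-out: blue/green beta-lactamase FRET ratio (cleaved ch2 over uncleaved ch1), fitted relative to DMSO baseline. Cells: PR-UAS-bla HEK293T, GAL4-UAS reporter, stimulated with 1 nM R5020 final; 16 hr compound exposure, 37C.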

[10] = TOX21_PR_BLA_Followup_Agonist_viability: Viability Assessment in the Tox21 HEK293 Progesterone Receptor (PR) Agonism Beta-lactamase Follow-Up Assay (AID 2283935);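 also: signal loss means lower viability so actives are cytotoxic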
Method in brief: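 Luminescent ATP quantitation (CellTiter-Glo, 30 min, room temperature) in the same wells as the beta-lactamase read, on PR-UAS-bla HEK293T cells exposed to compound for 16 hr at 37C in 2% charcoal-stripped serum.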

PGR (gene 5241) [11] = molecular target: PGR (gene 5241) (UniProt P06401); experiment: TOX21_PR_LUC_Followup_Agonist: Tox21 HEK293 Progesterone Receptor (PR) Agonism Luciferase Follow-Up Assay (AID 2283937; active = hit-call score of the fitted dose curve at least 0.9, where 1 is the maximum; inactive = score below 0.9)
Method in brief: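 Luminescence read-out (ONE-Glo, 30 min at room temperature) of PR-driven luciferase in HEK293-PR-A-luc cells after 16 h compound exposure at 37C; gain of signal fitted relative to DMSO baseline.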

[12] = TOX21_PR_LUC_Followup_Agonist_viability: Viability Assessment in the Tox21 HEK293 Progesterone Receptor (PR) Agonism Luciferase Follow-Up Assay (AID 2283941);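 also: loss of signal means cytotoxicity so actives lower viability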
Method in brief: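 Cytotoxicity counter-screen: ATP content by CellTiter-Glo luminescence, loss of signal = reduced viability. HEK293-PR-A-luc, 3,000 cells/well, compound exposure 16 h, 37C.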

PGR (gene 5241), sequence (P06401 whole entry, looked up, the tested form may be a part): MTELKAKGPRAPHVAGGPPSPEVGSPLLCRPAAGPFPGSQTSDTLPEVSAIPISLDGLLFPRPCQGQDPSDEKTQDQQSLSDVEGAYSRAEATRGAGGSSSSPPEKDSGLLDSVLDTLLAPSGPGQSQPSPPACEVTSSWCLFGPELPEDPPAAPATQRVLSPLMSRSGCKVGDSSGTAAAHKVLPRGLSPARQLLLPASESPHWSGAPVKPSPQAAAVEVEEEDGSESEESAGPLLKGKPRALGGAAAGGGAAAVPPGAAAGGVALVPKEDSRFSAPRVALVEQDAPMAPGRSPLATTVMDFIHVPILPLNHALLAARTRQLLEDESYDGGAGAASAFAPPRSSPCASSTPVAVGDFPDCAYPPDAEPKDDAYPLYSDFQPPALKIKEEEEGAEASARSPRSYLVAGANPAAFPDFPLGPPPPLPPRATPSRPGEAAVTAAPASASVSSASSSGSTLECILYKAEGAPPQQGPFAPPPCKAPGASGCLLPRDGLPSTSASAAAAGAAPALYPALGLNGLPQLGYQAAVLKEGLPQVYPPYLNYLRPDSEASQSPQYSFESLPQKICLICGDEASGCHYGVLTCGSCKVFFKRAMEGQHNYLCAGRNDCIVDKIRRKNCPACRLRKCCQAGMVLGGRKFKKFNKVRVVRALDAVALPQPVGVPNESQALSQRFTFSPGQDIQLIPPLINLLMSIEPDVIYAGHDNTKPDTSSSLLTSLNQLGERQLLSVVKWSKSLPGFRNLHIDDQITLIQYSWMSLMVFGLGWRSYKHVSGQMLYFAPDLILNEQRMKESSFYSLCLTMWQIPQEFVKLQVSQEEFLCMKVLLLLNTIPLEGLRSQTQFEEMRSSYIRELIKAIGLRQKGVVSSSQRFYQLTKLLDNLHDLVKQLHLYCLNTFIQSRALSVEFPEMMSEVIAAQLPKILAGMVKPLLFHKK
Cellular tumor antigen p53 (Homo sapiens), sequence (P04637 whole entry, looked up): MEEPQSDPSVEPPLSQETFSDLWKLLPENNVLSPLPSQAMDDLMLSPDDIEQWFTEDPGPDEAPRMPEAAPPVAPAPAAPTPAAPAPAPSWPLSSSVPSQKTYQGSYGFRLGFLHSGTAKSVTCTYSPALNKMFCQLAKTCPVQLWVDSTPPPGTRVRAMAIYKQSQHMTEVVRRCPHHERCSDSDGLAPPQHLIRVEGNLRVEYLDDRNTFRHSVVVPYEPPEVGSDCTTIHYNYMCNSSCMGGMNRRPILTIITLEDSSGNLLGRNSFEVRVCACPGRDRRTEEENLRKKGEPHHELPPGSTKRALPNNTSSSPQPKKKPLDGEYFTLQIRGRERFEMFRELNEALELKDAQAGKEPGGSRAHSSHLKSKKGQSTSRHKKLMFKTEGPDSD

## CCOC(=O)C(C)C(C)=O (stereo not drawn)
[1]
  outcome: inactive
[2]
  outcome: inactive
[3]
  outcome: inactive
[4]
  outcome: inactive
[5]
  outcome: inactive
[6]
  outcome: inactive

## CC1(C)C(\C=C/C=C\C=C/C=C2/N(CCCCS(=O)(=O)O)c3ccc4ccccc4c3C2(C)C)=[N+](CCCCS(=O)(=O)[O-])c2ccc3ccccc3c21
[1]
  outcome: inactive
[2]
  outcome: inactive
[3]
  outcome: inactive
[4]
  outcome: inactive
[5]
  outcome: inactive
[6]
  outcome: inactive

## CCNC(=O)C(C)OC(=O)Nc1ccccc1 (stereo not drawn)
[1]
  outcome: inactive
[2]
  outcome: inactive
[3]
  outcome: inactive

## O=C1CCC(=O)O1
[1]
  outcome: inactive
[2]
  outcome: inactive
[3]
  outcome: inactive
[4]
  outcome: inactive

## COc1ccc(S(=O)(=O)N2c3ccc(Cl)cc3[C@@](O)(c3ccccc3Cl)[C@H]2C(=O)N2CCC[C@@H]2C(N)=O)cc1OC
[1]
  outcome: inactive
[2]
  outcome: inactive
[3]
  outcome: inactive
[4]
  outcome: inactive

## CCCCCC(=Cc1ccccc1)CO
[1]
  outcome: inactive
[2]
  outcome: inactive
[3]
  outcome: inactive
[4]
  outcome: inactive
[5]
  outcome: inactive

## c1ccc(SSc2ccccc2)cc1
[1]
  outcome: inactive
[2]
  outcome: inactive
[3]
  outcome: inactive
[4]
  outcome: inactive
[6]
  outcome: inactive

## COC[C@H](c1ccc(C(F)(F)F)cc1)N1CCN(C2(C)CCN(C(=O)c3c(C)ncnc3C)CC2)C[C@H]1C
[1]
  outcome: inactive
[2]
  outcome: inactive
[3]
  outcome: inactive
[4]
  outcome: inactive
[5]
  outcome: inactive
[6]
  outcome: inactive

## CC1=CC(=O)CC(C)(C)C1(O)/C=C/C(C)=C\C(=O)O (stereo not drawn)
[1]
  outcome: inactive
[2]
  outcome: inactive
[3]
  outcome: inactive
[4]
  outcome: inactive
[5]
  outcome: inactive
[6]
  outcome: inactive

## CN(C(=O)c1c(O)c2ccccc2n(C)c1=O)c1ccccc1
[1]
  outcome: inactive
[2]
  outcome: inactive
[3]
  outcome: inactive
[4]
  outcome: inactive
[5]
  outcome: inactive
[6]
  outcome: inactive

## COC(C)(OC)OC
[2]
  outcome: inactive
[3]
  outcome: inactive
[4]
  outcome: inactive
[6]
  outcome: inactive

## CCCCCCCCCCCCCCCCCCOCC(O)CO (stereo not drawn)
[1]
  outcome: inactive
[7]
  outcome: inactive
[4]
  outcome: inactive
[5]
  outcome: inactive
[6]
  outcome: inactive

## CCOc1ccc(C[C@H]2NC(=O)CCSSC[C@@H](C(=O)N3CCC[C@H]3C(=O)N[C@@H](CCCN)C(=O)NCC(N)=O)NC(=O)[C@H](CC(N)=O)NC(=O)[C@H]([C@@H](C)O)NC(=O)[C@H]([C@@H](C)CC)NC2=O)cc1 ([Mpa][dY](Et)ITNCP[Orn]G-NH2; disulfide 1-6)
[1]
  outcome: inactive
[2]
  outcome: inactive
[3]
  outcome: inactive
[5]
  outcome: inactive
[6]
  outcome: inactive

## NC(=O)c1ncn([C@@H]2O[C@H](CO)[C@@H](O)[C@H]2O)n1
[1]
  AC50: 32.2 µM (active) and 20.3 µM (active)
[7]
  AC50: 17 µM (active)
[3]
  outcome: inactive
[4]
  AC50: 45.7 µM (active)
  outcome: inactive
[6]
  AC50: 15.6 µM (active)

## CC[C@@H](C(=O)[C@@H](C)[C@@H](O)[C@H](C)[C@@H]1O[C@@H]([C@@H](CC)C(=O)O)CC[C@@H]1C)[C@H]1O[C@]2(C=C[C@@H](O)[C@]3(CC[C@@](C)([C@H]4CC[C@](O)(CC)[C@H](C)O4)O3)O2)[C@H](C)C[C@@H]1C
[1]
  outcome: inactive
[7]
  outcome: inactive
[4]
  outcome: inactive
[6]
  outcome: inactive

## CCCc1cc(C(N)=S)ccn1
[1]
  outcome: inactive
[2]
  outcome: inactive
[3]
  outcome: inactive
[5]
  outcome: inactive

## Cc1cc(C(=O)NCCc2ccc(S(=O)(=O)NC(=O)NN3CCCCCC3)cc2)no1
[1]
  outcome: inactive
[3]
  outcome: inactive
[6]
  outcome: inactive

## O=C(NCCN1CCOCC1)c1ccc(Cl)cc1
[1]
  outcome: inactive
[7]
  outcome: inactive
[3]
  outcome: inactive
[4]
  outcome: inactive
[5]
  outcome: inactive
[6]
  outcome: inactive

## CCN(Cc1ccccc1)c1ccccc1
[1]
  outcome: inactive
[7]
  outcome: inactive
[3]
  outcome: inactive
[4]
  outcome: inactive
[5]
  outcome: inactive
[6]
  outcome: inactive

## O=P(O)(O)OC(CO)CO
[1]
  outcome: inactive
[2]
  outcome: inactive
[3]
  outcome: inactive
[5]
  outcome: inactive

## Nc1cc(Cl)c([N+](=O)[O-])cc1O
[1]
  outcome: inactive
[7]
  outcome: inactive
[3]
  outcome: inactive
[4]
  outcome: inactive
[5]
  outcome: inactive
[6]
  outcome: inactive

## COC(=O)C1CC(=O)C(C(=O)OC)CC1=O (stereo not drawn)
[1]
  outcome: inactive
[2]
  outcome: inactive
[3]
  outcome: inactive
[6]
  outcome: inactive

## CC(=C(CCO)SSCC1CCCO1)N(C=O)Cc1cnc(C)nc1N (stereo not drawn)
[3]
  outcome: inactive
[4]
  outcome: inactive

## CCOC(=O)c1ccc(NC(=O)CN2CCCCC2)cc1
[1]
  outcome: inactive
[2]
  outcome: inactive
[4]
  outcome: inactive
[5]
  outcome: inactive

## CC(=O)OCC(=O)[C@@]1(O)CC[C@H]2[C@@H]3CCC4=CC(=O)C=C[C@]4(C)[C@H]3[C@@H](O)C[C@@]21C
PGR (gene 5241) [8]
  outcome: inactive
PGR (gene 5241) [9]
  outcome: inactive
[10]
  outcome: inactive
PGR (gene 5241) [11]
  AC50: 2.28 µM (active)
[12]
  outcome: inactive

## N[C@@H](Cc1cnc[nH]1)C(=O)O
[1]
  outcome: inactive
[2]
  outcome: inactive
[3]
  outcome: inactive
[5]
  outcome: inactive
